# Shn3 inh set2 – reduction of Shn3 3'UTR firefly luciferase signal, primary screen, Schnurri-3 inhibitor project, cell-based, Clone20 osteoblasts, set 2 | inhibition, % at 12.5 µM | AID 588674, 2011 | Clone20 osteoblast Shn3 3'UTR firefly luciferase, 24 h | hit rate 0.52% among 360,000;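 active = mean inhibition of at least 75% with every replicate also reaching 75%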;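 note: 0% = median of neutral control wells and 100% = pilot-screen positive control compound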
# CF NFkB inh – inhibitors of PAF-induced NF-kB signaling, primary screen, cell-based, GFP fluorescence, uHTS; KKLEB NF-kB-GFP reporter, GFP fluorescence overnight; inhibition, % at 5 µM; hit rate 0.86% among 360,000;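 active = at least 50% inhibition at 5 µM, scaled per plate between neutral and stimulator controls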;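 note: PAF is a Pseudomonas aeruginosa culture filtrate used as stimulus; plate controls were PAF-stimulated DMSO wells for no effect and unstimulated DMSO wells for full effect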
# HIF-2a inh – HIF-2a reporter inhibitors, primary screen, luminescence, 786-0 RCC cells. 786-0 RCC cells HIF-2a reporter, luciferase luminescence, overnight. inhibition, % at 18.8 µM. hit rate 0.72% among 360,000;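 active = inhibition of the luminescence signal of 40% or more relative to plate controls, in a single-dose primary screen at 18.75 µM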
# KKLEB tox – cytotoxicity in KKLEB CF airway cells, primary screen, cytotoxicity control for CF NF-kB inhibitor project, cell-based, uHTS, fluorescence assay plates | KKLEB CF airway cells viability, ATPlite luminescence, overnight; hits give low values; cells stimulated with P. aeruginosa culture filtrate | activity change (cytotoxicity), % at 5 µM | hit rate 0.36% among 360,000 | AID 602141, 2011;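 active = corrected activity change at or below -50% at 5 µM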
# TRPM1 prom inh – inhibitors of MITF-dependent TRPM1 promoter reporter, primary screen, cell-based, SK-MEL-5, single point, luciferase | AID 488899, 2010 | hit rate 0.83% among 330,000 | inhibition, % at 12.5 µM | SK-MEL-5 TRPM1 promoter luciferase, 24 h;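 active = mean inhibition across replicates of 60% or more, whatever share of single replicates reaches that level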
# Peg3 promoter – Peg3 promoter-driven luciferase inhibitors, primary screen, cell-based, HeLa, luciferase luminescence; hit rate 1.7% among 360,000; AID 588405, 2011; HeLa PEG-Prom luciferase reporter, overnight; inhibition, % at 20 µM;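 active = inhibition of at least 50% at 20 µM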
# Active calls of the source: *; u = inconclusive; x = not tested or not shown. Only some compounds are listed: those with a hit (about 2.7% of all), similar ones and a draw of the others.
SMILES,Shn3 inh set2,CF NFkB inh,HIF-2a inh,KKLEB tox,TRPM1 prom inh,Peg3 promoter
CCCCCCCCNS(=O)(=O)CCNCc1ccccc1,-9.6,23.3,14.1,-19.0,-6.5,7.2
Cc1ccc(C)c(Cn2c3ccccc3c3cnn(CC(=O)NCCCN4CCCCC4)c(=O)c32)c1,3.0,4.9,18.9,0.1,u,86.1*
COc1cccc(Nc2nc(C(N)CCc3ccccc3)cs2)n1 (configuration not stated),6.5,41.3,9.8,-29.8,x,109.3*
O=C(Nc1cccc(Cl)c1)c1nc[nH]c1C(=O)NCCCCNC(=O)c1[nH]cnc1C(=O)Nc1cccc(Cl)c1,4.0,-16.8,-0.8,-5.6,9.4,6.8
COc1cccc(-c2nnn(CC(=O)N3CCC(C)CC3)n2)c1,-20.0,-17.6,-60.1,7.8,-16.6,-15.3
Cc1ccc(S(=O)(=O)N[C@@H](C)CO)cc1,x,x,4.9,x,x,x
CC(C)(C)OC(=O)C[C@@H]1C/C=C\C[C@H](CC(=O)N(CCO)Cc2ccccc2)C(=O)NC[C@@H](c2ccccc2)OC1=O,5.0,3.5,-26.7,0.8,1.0,-42.8
O=C(c1cc(S(=O)(=O)N2CCC3(CC2)OCCO3)ccc1F)N1CCCCC1,-6.2,8.8,11.9,4.1,-7.7,-2.3
O=C(CN1C(=O)c2ccccc2S1(=O)=O)Nc1ncc(Cl)cc1Cl,38.9,12.2,32.1,-7.9,37.9,58.2*
CC(C(Sc1ccccc1N)c1ccccc1)[N+](=O)[O-] (configuration not stated),63.2,4.4,-46.5,-15.9,71.0*,49.1
CC(CC(=O)NCc1ccc(Cl)cc1)c1ccccc1 (configuration not stated),4.1,9.8,6.8,4.5,-0.8,-10.3
Cc1ccc(-n2cc(CN3CCC(CO)(Cc4cccc(C(F)(F)F)c4)CC3)cn2)cc1,58.1,19.1,6.5,-25.1,42.6,107.6*
CCn1c(=NC(=O)CS(=O)(=O)c2ccccc2)sc2cccc(OC)c21,87.2*,-20.9,-64.7,7.3,-3.5,-29.4
CC1(C)Cc2c(cnn2-c2ccc(F)cc2)C(NC(=O)CCc2ccncc2)C1 (configuration not stated),-5.9,5.2,-84.2,-8.3,-49.0,-60.0
Cc1cc(Br)c2c(c1)/C(=C/C(=O)c1cccs1)C(=O)N2,96.5*,33.1,24.3,-1.0,50.9,69.1*
Cc1cc(N2CCOCC2)ccc1/C=C\[N+](=O)[O-],38.5,54.3*,54.9*,-10.2,58.8,101.8*
OC[C@@H](O)C(O)[C@@H](O)CO (some centres not stated),18.0,-13.3,3.6,11.7,x,-2.0
CCCCNc1c(-c2ccc(SC(C)CC)c(OC)c2)nc2ccc(Cl)cn12 (configuration not stated),12.2,25.7,-151.6,-6.4,-24.8,-61.4
CCCCNS(=O)(=O)c1ccc(S(=O)(=O)NCc2ccncc2)cc1,85.9*,9.2,-8.7,-4.3,22.7,14.3
O=C(CCNS(=O)(=O)c1ccccc1)OCC(=O)c1ccc[nH]1,-11.2,-14.7,7.6,9.2,4.0,-16.1
O=C(/C=C/c1ccccc1Cl)c1ccccc(=O)c1O,15.5,-50.9,9.5,-22.4,6.4,71.0*
CCC1(CC)SC(N)=NC1=O,18.4,-5.5,6.0,2.8,-10.6,5.9
CCOC(=O)C1=CC[C@@H](c2ccccc2C(F)(F)F)N(S(=O)(=O)c2ccc(C)cc2)[C@H]1c1ccc(C#N)cc1,-17.7,1.1,7.8,-10.4,x,8.1
CC(Sc1n[nH]c(N)n1)C(=O)C12CC3CC(CC(C3)C1)C2 (configuration not stated),-2.2,-1.3,7.2,4.2,-0.8,-11.1
CC(=O)c1sc(NC(=O)C2(F)C(F)(F)C(F)(F)C(F)(F)C(F)(F)C2(F)F)nc1C,1.7,65.1*,-25.6,-52.2*,46.4,39.3
